Screening data from PubChem.
This is a sample that favours compounds with a hit; in the whole collection about 19% have one here.
ELG1 repair inh: qHTS screen for small molecules that inhibit ELG1-dependent DNA repair in human embryonic kidney (HEK293T) cells expressing luciferase-tagged ELG1; HEK293T ELG1-luciferase reporter, luminescence, 16 h; DNA damage induced by 5-fluorouridine; Potency, µM (doses to about 46.1 µM), without a hit: at the highest dose activity change, negative = inhibition, most hits filed as inhibitors; 330,000 tested, 2.3% active; AID 504467, 2011; note: potency is the fitted concentration of half-maximal effect; nearly all actives have a fitted effect of over 55% in size
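Step one: seed 2,000 cells per well. Step two: pin-transfer compound or DMSO alongside 5-fluorouridine. Step three: incubate 16 hr, 37 °C, 5% CO2. Step four: add ONE-Glo, wait 30 min, read luminescence.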
IL-1B inflam inh: qHTS for Inhibitors of Inflammasome Signaling: IL-1-beta AlphaLISA Primary Screen | THP-1 LPS/ATP IL-1B secretion, AlphaLISA, 16 h; hits give low values | activity change, % at 57.5 µM | 360,000 tested, 4.7% active | AID 743279, 2014; in the data active = activity change below about -50%; inconclusive = mostly about -30% to -49%
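THP-1 cells pretreated 1 hr with compounds (up to 57.5 uM final), then stimulated with LPS (250 ng/mL final) plus ATP (1.25 mM final); secreted IL-1B measured by AlphaLISA after 16 hr, decreased signal indicating inhibition.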
HT1080 IDH1KD tx: qHTS for induction of synthetic lethality in tumor cells producing 2HG: qHTS for the HT-1080-IDH1KD cell line | HT-1080 IDH1 knockdown viability, ATP luminescence, 48 h | Potency, µM (highest dose often 46.1 µM), for inactives: at the top dose activity, negative = toxicity, hits mostly cytotoxic | 360,000 tested, 2% active;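 note: potency is the fitted concentration of half-maximal effect; 0% = DMSO wells and -100% = cell-free medium wells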
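Knockdown cells (IDH1KD HT-1080) received compounds 2 h after plating at 750 cells/well and were kept 48 h at 37 °C in 5% FBS RPMI. A CellTiter-Glo luminescence read gave % activity for curve fitting.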
DT40 TDP1 CPT: qHTS for Inhibitors of human tyrosyl-DNA phosphodiesterase 1 (TDP1): qHTS in cells in presence of CPT; chicken DT40 Tdp1-/-;hTDP1 cells + 20 nM CPT, ATP luminescence, 48 h; Potency, µM (doses to about 46.2 µM), for inactives: at the highest dose activity change, negative = growth inhibition, actives largely listed as inhibitors; 420,000 tested, 12% active; note: potency is the fitted concentration of half-maximal effect; nearly all actives have a fitted effect of over 55% in size
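Cell growth measured by CellTiter-Glo luminescence after a minimum 48 h, 37 C compound exposure with 20 nM CPT in Tdp1-knockout DT40 cells stably expressing hTDP1, seeded 400/well; qHTS titration format.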
TDP1 cell noCPT: qHTS for Inhibitors of human tyrosyl-DNA phosphodiesterase 1 (TDP1): qHTS in cells in absence of CPT; 420,000 tested, 15% active; Potency, µM (titrated, usually from 46.2 µM), inactives show top-dose activity change, negative = growth inhibition, usual class: inhibitors; AID 686978, 2013; DT40 Tdp1-/- hTDP1 cells, no CPT, ATP luminescence, 48 h; note: potency is the fitted concentration of half-maximal effect; nearly all actives have a fitted effect of over 55% in size
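Luminescent ATP content (CellTiter-Glo) served as the growth readout. Knockout chicken DT40 cells expressing human TDP1 were exposed to compounds without camptothecin for a minimum 48 hr at 37 °C.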
HT1080NT lethal: qHTS for induction of synthetic lethality in tumor cells producing 2HG: qHTS for the HT-1080-NT fibrosarcoma cell line | HT-1080-NT fibrosarcoma viability, CellTiter-Glo ATP luminescence, 48 h | Potency, µM (highest dose often 46.1 µM), without a hit: top-dose activity, negative = less viability, most hits filed as cytotoxic | 360,000 tested, 1.6% active | AID 686970, 2013;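 note: NT is the 2HG producing partner of a matched IDH1 knockdown line; potency is the fitted concentration of half-maximal effect; 0% = DMSO-treated cells and -100% = media-only wells without cells; nearly all actives have a fitted effect of over 55% in size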
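Fibrosarcoma NT cells, 750 per well in 5% FBS RPMI, were exposed to compound for 48 hours. Viability: CellTiter-Glo luminescence.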
* hit, by the source's call; ? = inconclusive; . = no result shown; [ ] = remark or other dose. Unless noted, calls come from the whole dose curve; as a rule, active = well fitted curve in the direction sought with a large enough effect; inconclusive = small, poorly fitted or top-dose-only effect, or another doubt; inactive = no such curve, though single readings can be large; an effect the other way counts as inactive or inconclusive. Unless noted, % is set by controls: 0 for no effect and ±100 for the full control effect.

SMILES | ELG1 repair inh | IL-1B inflam inh | HT1080 IDH1KD tx | DT40 TDP1 CPT | TDP1 cell noCPT | HT1080NT lethal
COc1ccc(CCN2C(=O)CSCC2(C)C(=O)Nc2ccc3c(c2)OCCO3)cc1OC (stereo unspecified) | . | -8.3 | 0.5% | ? | ? | -0.2%
O=C(c1ccc([N+](=O)[O-])cc1)N(Cc1ccco1)c1ccccn1 | . | . | . | -21.1% | -10.3% | .
COc1ccc(CCN2C(=O)c3[nH]nc(-c4ccccc4O)c3C2c2cccc(O)c2)cc1OC (stereo unspecified) | 18.4µM* | -29.4 | ? | -0.5% | ? | ?
O=C(Nc1ccc(C(F)(F)F)cc1)N1CCN(c2ccnc3cc(Cl)ccc23)CC1 | ? | -65.4* | 29.1µM* | 23.1µM* | 16.4µM* | ?
COc1ccc(OCCCC(=O)Nc2cc(S(=O)(=O)N3CCCCC3)ccc2OC)cc1 | -25.2% | 58.7 | 2.4% | -19.6% | -25.8% | -0.5%[9.24 µM]
CCOC(=O)c1nc(C)n(-c2cc(OC)c(Cl)cc2Cl)n1 | 8.1% | -92.4* | 1.9% | 9.1% | -5.2% | 1.6%
O=C(N/N=C(\Cc1ncc[nH]1)c1ccccc1)c1ccncc1 | ? | 58.7 | 4.11µM* | 4.61µM* | 4.61µM* | -27.0%
C#Cc1ccc(NC(=O)C2(C)CCN2C(=O)C2(c3ccccc3)CCCC2)cc1 (stereo unspecified) | . | ? | ? | 23.1µM* | 16.4µM* | ?
CCc1ccc(OC(C)C(=O)Nc2ccccc2C(=O)N2CCOCC2)cc1 (stereo unspecified) | -4.0% | 0.0 | -6.3% | -20.6% | ? | -15.1%
Cc1ccc2[nH]c(=O)c(CN(Cc3cccs3)Cc3nnnn3Cc3ccco3)cc2c1 | . | . | . | ? | 17.8µM* | .
CCn1cc(C(=O)O)c(=O)c2cc(F)c(N3CCN(C(=S)NC(=O)c4ccccc4Cl)CC3)cc21 | 6.0% | 7.7 | 1.2% | ? | ? | 1.5%
O=C(Nc1nccs1)C1CC(=O)N(c2ccc(Cl)cc2)C1 (stereo unspecified) | -7.6% | 20.1 | -0.1% | -10.5% | -12.3% | -2.8%
COC(=O)c1cc(CSC(=N)N)ccc1OCCC(C)C | -11.8% | -85.2* | ? | ? | 23.1µM* | ?
Cc1ccc(S(=O)(=O)N(Cc2ccccc2)c2ccccc2C(=O)NCc2ccco2)cc1 | ? | -94.5* | 3.4%[9.24 µM] | ? | ? | 11.2µM*
CC1c2ccccc2SC(CCCN(C)C)c2ccccc21 (stereo unspecified) | -22.3% | -51.8* | ? | 16.4µM* | ? | ?
CC[C@@]1(C(=O)OC)N[C@H](CN(C)C(=O)Nc2ccc(Cl)cc2)[C@@H]2C(=O)N(Cc3ccccc3)C(=O)[C@@H]21 | 0.0% | -14.8 | -4.0% | -27.8% | -24.3% | -2.6%
Cc1c(NC(=O)c2ccc(S(=O)(=O)Nc3ccccc3F)cc2)c(=O)n(-c2ccccc2)n1C | 3.2% | -11.8 | 0.2% | 0.3% | 1.8% | -9.1%
COc1cc(CCc2ccccc2)c(C(=O)O)c(O)c1CC=C(C)C | . | -27.0 | -8.1% | 23.1µM* | 18.4µM* | -12.4%
O=C(O)c1cc2c(cc1NC(=O)C1CCCC1)OCCO2 | 7.7% | 15.7 | 7.1% | 1.8% | -10.3% | 0.6%
